Laboratory results published in PubChem BioAssay AID652104 (National Center for Advancing Translational Sciences (NCATS), 2013).
Screen size: about 410,000 compounds; about 7,200 (1.8%) were called active. Inconclusive results (about 7%) are left out. What follows is part of a selection rich in actives, with near analogues and random picks from the rest. A number with no mark means an inactive call. Calls come from the whole dose curve; as a rule, active = well fitted activation curve with a large enough effect; inconclusive = small, poorly fitted or top-dose-only effect, or another doubt; inactive = no such curve, though single readings can be large or run the other way.

test: qHTS of TDP-43 Inhibitors; settings: TDP-43 expressing yeast growth rescue, BacTiter-Glo, 24 h; series mostly up to 46.1 µM; growth rescue (activation): at the top concentration; note: nearly all actives have a fitted effect of over 50% in size; for growth rescue (activation): % of control where 0% means no effect
Procedure, shortened: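 Growth rescue of TDP-43-toxic yeast measured as ATP luminescence (BacTiter-Glo). Cells grown to mid-log in raffinose, induced in galactose at OD600=0.02, exposed to compound 24 hr at 30 deg C.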
Potency is the fitted concentration of half-maximal effect.

With COc1c(Cl)cc(Cl)cc1C(=O)Nc1cccc2cccnc12 as the compound, how does the “growth rescue (activation)” value read?
The value was 6.99%.

With O=C(NCC1CCCO1)c1cc2c([nH]c3ccccc32)c(-c2ccc(F)cc2)n1 (stereo not given) as the compound, how does the “growth rescue (activation)” value read?
Its value is 0%.

For CCOc1ccc(CNC(=O)C2CCN(c3nnc(-n4cccc4CNc4ccc(C)cc4)s3)CC2)cc1OC, which “growth rescue (activation)” value is on record?
Its value is 9.74%.

For CCOC(=O)c1ccc(N2C(=O)CC(N(C)Cc3ccccc3)C2=O)cc1 (stereo not given), which Potency is on record?
Its Potency is 2.82 µM (active).

With O=C(NC1CC(=O)N(c2ccc(Cl)cc2)C1)C1CCCC1 (stereo not given) as the compound, how does the “growth rescue (activation)” value read?
The value was 13.7%.

With COC(=O)C1=CN(c2ccc(F)c(F)c2)C=C(C(=O)OC)C1c1ccc([N+](=O)[O-])cc1 as the compound, how does the “growth rescue (activation)” value read?
The value was 4.3%.

For COc1ccccc1CC(=O)Nc1ccc([N+](=O)[O-])cc1OC, which Potency is on record?
The Potency was 11.2 µM (active).

Which “growth rescue (activation)” value does the source give for CCc1ccccc1NC(=O)CSc1nnc(-c2ccccc2)c(-c2ccccc2)n1 here?
The value was 11.4%.

Which “growth rescue (activation)” value does the source give for O=C(CSc1nnnn1-c1ccc(O)cc1)c1ccc(F)cc1 here?
Its value is 17.1%.

With COc1cc(C(=O)NC(=S)NCc2ccco2)cc(OC)c1OC as the compound, how does the “growth rescue (activation)” value read?
Its value is -2.12%.

With CCOc1ccc(C(=O)c2cn(Cc3ccccc3OC)c3ccc(F)cc3c2=O)cc1 as the compound, how does the “growth rescue (activation)” value read?
The value was 17.6%.

Which “growth rescue (activation)” value does the source give for CC(C)c1ccc(Cn2c(COc3ccccc3)nc3ccccc32)cc1 here?
The value was -4.54%.

With COC[C@@H]1NS(=O)(=O)c2ccc(Br)cc2O[C@H]1c1ccccc1 as the compound, how does the “growth rescue (activation)” value read?
Its value is 7.89%.

For COc1ccccc1CNCc1ccc(C(=O)O)s1, which “growth rescue (activation)” value is on record?
The value was 16.3%.

Which “growth rescue (activation)” value does the source give for Cc1ccc(CCNC(=O)c2ccc3c(c2)nc2n3CCC(C)C2)cc1 (stereo not given) here?
Its value is 13.3%.

With Cc1cc2n(n1)C(c1cc(C(C)(C)C)c(O)cc1O)Nc1ccccc1-2 (stereo not given) as the compound, how does the “growth rescue (activation)” value read?
The value was 0%.

With CCOC(=O)c1ccc(NC(=O)c2c(NCc3cccs3)sc3c2CCCC3)cc1 as the compound, how does the “growth rescue (activation)” value read?
The value was 29.4%.

Which “growth rescue (activation)” value does the source give for C=CCSc1nnc(Cn2c(=O)sc3ccccc32)n1C here?
The value was 9.94%.

For O=C1C=C(c2ccnc3cc(Cl)ccc23)C[C@@H](c2ccc3c(c2)OCO3)C1, which Potency is on record?
Its Potency is 22.4 µM (active).

For COc1ccc(Br)cc1CN(C)CC(=O)Nc1cc([N+](=O)[O-])ccc1OC, which “growth rescue (activation)” value is on record?
Its value is 0.246%.

With Cc1ccc(S(=O)(=O)N2CCCc3cc(NS(=O)(=O)c4cc(C)ccc4C)ccc32)cc1 as the compound, how does the growth rescue (activation) read?
Its growth rescue (activation) is 0% [at 9.22 µM].

With O=C(CSc1nn(-c2ccc(F)cc2)c(=S)s1)NC1CCS(=O)(=O)C1 (stereo not given) as the compound, how does the “growth rescue (activation)” value read?
The value was -20%.

Which “growth rescue (activation)” value does the source give for CC(C)(C)NC(=O)NC(=O)COC(=O)CCC1CCCCC1 here?
The value was 22.3%.

Which “growth rescue (activation)” value does the source give for COC(=O)c1ccc2nc(C3CCCCC3)c(Cc3cccc(F)c3)n2c1 here?
Its value is 12.6%.

Which Potency does the source give for COC(=O)C1=CN(c2c(C)cc(C)cc2C)C(N)=C(C#N)C1c1cccc(F)c1 (stereo not given) here?
The Potency was 22.4 µM (active).

For CCOc1ccccc1NC(=O)C1CCCN(S(=O)(=O)c2cn(C)cn2)C1 (stereo not given), which “growth rescue (activation)” value is on record?
The value was 12.5%.

Which “growth rescue (activation)” value does the source give for Brc1cccc(-c2nnn3c2nc(NC2CCCCC2)c2ccccc23)c1 here?
Its value is 9.58%.

Which Potency does the source give for O=C(Oc1ccc(C(=S)N2CCOCC2)cc1)c1ccc(F)cc1 here?
The Potency was 7.08 µM (active).

For COc1cc(OC)c(NC(=O)N2CC3CCCN3c3ccccc32)cc1Cl (stereo not given), which “growth rescue (activation)” value is on record?
The value was 18.7%.

For CCOc1ccc(-c2cc(C)n3nc(C(=O)Nc4ccc(C)c(C)c4)cc3n2)cc1, which “growth rescue (activation)” value is on record?
The value was 10%.

Which “growth rescue (activation)” value does the source give for CCOC(=O)CSc1nc2ccc(C)cc2n2cnnc12 here?
The value was 0.643%.

For COc1ccccc1CN1CCC(CNC(=O)c2cnn(-c3cccc(Cl)c3)c2C2CCN(C(=O)OC(C)(C)C)CC2)CC1, which “growth rescue (activation)” value is on record?
The value was 16.7%.

With COc1ccc(CN2CCOC2=O)cc1OC as the compound, how does the “growth rescue (activation)” value read?
The value was 5.01%.

Which “growth rescue (activation)” value does the source give for CCCC(=O)Nc1ccc(NC(=O)c2sc3ccccc3c2Cl)cc1 here?
The value was 12.3%.

For COc1ccc(CN2CCc3nc(Nc4ccccc4)ncc3C2)c(OC)c1OC, which “growth rescue (activation)” value is on record?
Its value is 9.73%.

Which Potency does the source give for COc1ccc(NC(=O)C2Cc3c(-c4ccc(Cl)cc4)ccnc3O2)cc1 (stereo not given) here?
The Potency was 14.1 µM (active).

Which “growth rescue (activation)” value does the source give for Cc1cccc(NC(=O)CSc2nnc(CNC(=O)c3cccc(C)c3)n2-c2ccccc2)c1 here?
Its value is -2.58%.

For NS(=O)(=O)c1ccc2nc(NC(=O)COc3ccccc3)sc2c1, which growth rescue (activation) is on record?
The growth rescue (activation) was 24% [at 9.22 µM].

Which “growth rescue (activation)” value does the source give for Cc1c(NC(=O)c2cc(=O)c3ccccc3o2)c(=O)n(-c2ccccc2)n1C here?
Its value is 22.7%.

With Cc1ccccc1NC(=O)Cn1cc(C(=O)c2cccs2)c2ccccc21 as the compound, how does the “growth rescue (activation)” value read?
Its value is 11.7%.

Which “growth rescue (activation)” value does the source give for Cc1ccccc1-n1c(=O)c2ccccc2n(Cc2ccc(F)cc2)c1=O here?
Its value is 0%.

Which “growth rescue (activation)” value does the source give for CCn1c(COc2ccccc2)nnc1SCC(=O)Nc1ccc2c(c1)OCCO2 here?
Its value is -10.9%.

For Cc1nc(C)c(-c2csc(NCCc3ccccc3)n2)s1, which Potency is on record?
The Potency was 15.8 µM (active).

With CCc1nccn1S(=O)(=O)c1cc(Br)ccc1Br as the compound, how does the “growth rescue (activation)” value read?
The value was -1.87%.

Which “growth rescue (activation)” value does the source give for CCC(C)NC(=O)c1cc(Cl)ccc1OC (stereo not given) here?
Its value is 4.16%.

For O=C(COc1ccc(Cl)cc1)N(Cc1ccco1)Cc1ccco1, which “growth rescue (activation)” value is on record?
The value was 14.7%.

For Cc1[nH]c2ccccc2c1C(c1ccccc1)c1cccs1 (stereo not given), which Potency is on record?
Its Potency is 25.1 µM (active).

For CC(Nc1ccc(-c2nc(-c3ccco3)no2)cc1[N+](=O)[O-])c1ccccc1 (stereo not given), which “growth rescue (activation)” value is on record?
Its value is -6.77%.

Which “growth rescue (activation)” value does the source give for CCn1c(=O)cc(OCC(=O)Nc2cc(Cl)c(OC)cc2OC)c2ccccc21 here?
Its value is 8.79%.

Which “growth rescue (activation)” value does the source give for COCCNC(=O)c1ccc2c(c1)N=C(C)c1cc(C)ccc1S2 here?
The value was 4.19%.
